High-throughput results: PubChem, several laboratories
SRC3 inh = human NCOA3 inhibition; AID 588352; inhibition, % at 3.6 µM; actives 0.17% (n = 360,000); HEK293 GAL4-SRC3 luciferase reporter, luminescence; Q9Y6Q9;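 active = inhibition above a per-campaign cutoff, the mean of all compounds plus 3 SD, cut at about 60% in these data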;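 also: 0% = DMSO-treated cells and 100% = gossypol-treated cells at 36 µM; higher means less SRC3-driven luciferase light from the GAL4 reporter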
NCOA1 inh = human NCOA1 inhibition | HEK293 GAL4-SRC1 luciferase reporter, luminescence | inhibition, % at 3.6 µM | actives 0.12% (n = 360,000);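 active = inhibition above the campaign mean plus 3 SD, with each screening campaign given its own cutoff, cut at about 60% in these data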;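 also: 0% = DMSO treated cells and 100% = gossypol at 36 µM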
Target sequence (Q15788 whole entry, looked up, the tested form may be a part): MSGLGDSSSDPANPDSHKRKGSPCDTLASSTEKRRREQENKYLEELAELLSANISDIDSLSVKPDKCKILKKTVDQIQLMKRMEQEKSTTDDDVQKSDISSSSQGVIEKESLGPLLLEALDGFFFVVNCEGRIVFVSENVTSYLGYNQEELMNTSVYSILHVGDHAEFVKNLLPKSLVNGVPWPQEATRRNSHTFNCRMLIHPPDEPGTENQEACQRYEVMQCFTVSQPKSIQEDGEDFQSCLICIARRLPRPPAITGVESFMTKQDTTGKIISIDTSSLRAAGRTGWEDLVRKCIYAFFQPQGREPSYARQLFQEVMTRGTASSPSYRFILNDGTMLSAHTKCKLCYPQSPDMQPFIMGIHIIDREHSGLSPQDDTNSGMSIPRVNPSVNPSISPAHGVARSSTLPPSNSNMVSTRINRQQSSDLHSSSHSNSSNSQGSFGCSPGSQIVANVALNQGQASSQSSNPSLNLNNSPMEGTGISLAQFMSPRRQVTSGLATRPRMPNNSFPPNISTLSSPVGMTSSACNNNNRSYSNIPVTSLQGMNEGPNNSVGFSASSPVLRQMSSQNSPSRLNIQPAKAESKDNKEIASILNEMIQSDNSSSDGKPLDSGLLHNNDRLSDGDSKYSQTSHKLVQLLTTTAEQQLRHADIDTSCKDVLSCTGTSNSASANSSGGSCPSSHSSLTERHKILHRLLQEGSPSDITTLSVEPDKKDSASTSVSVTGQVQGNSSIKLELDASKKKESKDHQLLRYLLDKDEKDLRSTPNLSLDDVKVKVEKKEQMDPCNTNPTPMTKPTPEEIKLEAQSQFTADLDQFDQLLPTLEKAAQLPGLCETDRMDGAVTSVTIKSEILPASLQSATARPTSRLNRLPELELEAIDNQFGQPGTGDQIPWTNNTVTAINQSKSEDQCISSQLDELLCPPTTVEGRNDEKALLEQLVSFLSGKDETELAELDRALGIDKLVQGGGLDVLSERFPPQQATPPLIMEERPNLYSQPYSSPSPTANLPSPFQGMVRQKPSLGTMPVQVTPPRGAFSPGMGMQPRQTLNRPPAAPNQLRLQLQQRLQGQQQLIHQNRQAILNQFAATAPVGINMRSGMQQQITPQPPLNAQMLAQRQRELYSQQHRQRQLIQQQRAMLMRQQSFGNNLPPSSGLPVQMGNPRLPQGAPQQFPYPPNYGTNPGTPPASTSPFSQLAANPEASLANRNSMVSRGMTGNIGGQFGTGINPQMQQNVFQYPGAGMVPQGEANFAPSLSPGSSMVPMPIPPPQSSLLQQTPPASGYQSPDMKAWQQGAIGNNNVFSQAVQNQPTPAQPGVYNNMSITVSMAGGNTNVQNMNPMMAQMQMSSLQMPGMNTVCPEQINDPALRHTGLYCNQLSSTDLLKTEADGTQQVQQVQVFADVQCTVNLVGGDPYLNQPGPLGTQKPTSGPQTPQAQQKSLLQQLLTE
Shn3 3UTR inh = reduces Shn3 3'UTR luciferase signal in osteoblasts | inhibition, % at 12.5 µM | AID 588674 | actives 0.52% (n = 360,000) | Clone20 osteoblast Shn3 3'UTR firefly luciferase, 24 h;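 active = mean inhibition of at least 75% with every replicate also reaching 75%; inconclusive = mean inhibition at least 75% but some replicate below; inactive = mean inhibition below 75%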;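 also: 0% = median of neutral control wells and 100% = pilot-screen positive control compound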
Gli-Sufu antag = blocks Gli-Sufu signaling in a luciferase reporter | Sufu-KO-LIGHT fibroblasts, Gli luciferase reporter luminescence | inhibition, % at 5 µM | actives 0.74% (n = 340,000) | AID 588413;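 active = inhibition above about 55%, limit read from the data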;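 also: 0% = DMSO-treated cells and 100% = wells with medium but no cells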
SRC2 inh = human SRC2 (NCOA2) inhibition; actives 0.17% (n = 370,000); HEK293 GAL4-SRC2 luciferase reporter, luminescence; Q15596; inhibition, % at 9 µM;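 active = inhibition above the mean inhibition of all tested compounds plus 3 SD, set per campaign, cut at about 52% in these data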;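 also: 0% = DMSO treated cells and 100% = cells given Gossypol at 36 µM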
LRH-1 inv ag = inverse agonists of human LRH-1 (NR5A2). HEK293T StAR-luciferase reporter, LRH-1 transfected, 24 h. actives 0.13% (n = 360,000). inhibition, % at 3.6 µM. O00482;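 active = inhibition above the mean inhibition of all tested compounds plus 3 SD, cut at about 73% in these data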;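 also: 0% = DMSO wells and 100% = reporter-only cells lacking LRH-1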
Gli-Sufu confirm = Gli-SUFU antagonism confirmation, single concentration. actives 40% (n = 2,500). Sufu-KO-LIGHT cells, Gli luciferase reporter, luminescence. shares compounds with Gli-Sufu antag. AID 602428. inhibition, % at 5 µM;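 active = mean inhibition at 5 µM reaching about 45%, limit read from the data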;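 also: plate controls were DMSO-treated cells for no effect and wells lacking cells for full effect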
Gli cytotox = counter-screen for Gli-SUFU antagonists: cytotoxicity | actives 32% (n = 2,500) | Sufu-KO-LIGHT cells cytotoxicity, ATP luminescence | shares compounds with Gli-Sufu antag | cytotoxicity, % at 5 µM;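 active = mean cytotoxicity at 5 µM above about 25%, limit read from the data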;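 also: cells exposed to compound overnight for roughly 16 to 18 hours; plate controls were DMSO wells with cells for no effect and medium without cells for full effect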
Wnt3a counter = counter-screen for Gli-SUFU antagonists: Wnt3a reporter inhibition | actives 20% (n = 2,500) | inhibition, % at 6.25 µM | AID 651995 | shares compounds with Gli-Sufu antag | Wnt-LIGHT cells, Wnt3a-driven luciferase reporter, luminescence;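 active = mean inhibition above about 25%, limit read from the data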
An asterisk follows results filed as active; ? = inconclusive; / = not tested or not shown. Most compounds without a hit are left out; they make up all but 1.1% or so of the library.

SMILES	SRC3 inh	NCOA1 inh	Shn3 3UTR inh	Gli-Sufu antag	SRC2 inh	LRH-1 inv ag	Gli-Sufu confirm	Gli cytotox	Wnt3a counter
COc1ccc(Nc2nc(N3CCOCC3)nc(N3CCOCC3)n2)c(OC)c1	-21	-34	-4	59*	-24	4	42	-5	15
CCOC(=O)C1CCN(S(=O)(=O)c2cccc3nonc23)CC1	-1	-9	4	1	-15	-11	/	/	/
c1cnc2ccc3ncccc3c2c1	15	9	-9	-8	-47	-5	/	/	/
CC1CCCN(c2ncnc3c2cnn3-c2ccc(Cl)cc2)C1 (stereo unspecified)	88*	87*	78	81*	83*	92*	92*	67*	106*
O=C(O)CCc1ccc(S(=O)(=O)NCCc2ccccc2)cc1	-18	-10	12	0	0	-7	/	/	/
COc1ccc(NC(=O)CSCC(=O)N2c3ccccc3CCc3ccccc32)cc1	8	17	0	66*	-10	5	15	2	-4
CC(=O)Nc1ccc(C(CCCc2ccccc2)C2=CCCCC2)cc1 (stereo unspecified)	/	/	/	/	14	/	/	/	/
N#C/C(=C\c1ccc([N+](=O)[O-])o1)c1nc2ccccc2[nH]1	/	/	/	17	8	/	/	/	/
COc1ccc(CN(CCN2CCOCC2)C(=O)c2cc(F)ccc2C)cc1OC	/	/	/	/	20	/	/	/	/
COC(=O)c1ccc(-c2ccc3c(c2)[C@]2(CCC[C@@H](O)[C@@H]2NC(=O)CCc2ccccc2)C(=O)N3Cc2ccccc2)cc1	/	/	/	/	-26	/	/	/	/
CCCc1nc(SCC(=O)Nc2nnc(SCC)s2)c2c(=O)n(C)c(=O)n(C)c2n1	-5	5	46	58*	-13	12	56*	35*	7
Cc1cc(C)nc(N/N=C2/CCCC/C2=C\c2ccccc2)n1	22	-2	73	74*	-8	-24	30	3	-4
COc1cc2ccccc2nn1	16	0	-23	6	-13	3	/	/	/
COc1ccc([C@H]2OC(=O)C[C@@H]2C(=O)N2CCN(c3ccccc3F)CC2)cc1OC	/	/	/	/	0	/	/	/	/
CCOC(=O)C1CCCN(S(=O)(=O)c2ccc(C)cc2)C1 (stereo unspecified)	9	2	9	4	8	24	/	/	/
Nc1nc2nccc(-c3cccnc3)n2n1	0	18	-14	95*	-40	17	11	12	1
CC(OC(=O)c1cccc(-n2cnnn2)c1)C(=O)Nc1ccc(F)cc1 (stereo unspecified)	12	-2	78	50	25	-1	25	10	6
O=C(N[C@@H]1C/C=C\C[C@@H](CC(=O)N(CCO)Cc2ccccc2)C(=O)NCCOC1=O)OCC1c2ccccc2-c2ccccc21	3	-2	30	52	/	-6	48*	22	-30
COc1ccc(NS(=O)(=O)c2cccc(NC(=O)c3ccc(Cl)nc3)c2)cc1	10	23	80	69*	7	49	68*	41*	16
COC(=O)[C@]12C[C@H](CC(=O)N3CCCC3)C(=O)N(Cc3cccc4ccccc34)C1=C[C@H](C1CCCC1)O[C@@H]2C	/	/	/	/	2	/	/	/	/
CCOc1ccc2c(ccc(/C=C/c3cc(C)c4cccnc4c3O)[n+]2C)c1	18	11	87*	18	/	23	/	/	/
Cc1cccc(Oc2ccc(NC(=O)c3ccccc3C(=O)O)cc2)c1C	-8	-29	-15	-5	-38	22	/	/	/
COCCCNC(=O)/C(C#N)=C/c1cc(C)[nH]c1C	2	-27	-5	57*	-17	-4	17	6	-1
COc1ccc(CN2CCN(C(=O)CN3C(=O)C4C5C=CC(C5)C4C3=O)CC2)c(OC)c1OC (stereo unspecified)	14	-5	26	62*	13	2	19	21	-3
COC(=O)[C@H](C)NC(=O)[C@H](CC(C)C)NC(=O)OC(C)(C)C	/	/	/	/	10	/	/	/	/
SMILES	SRC3 inh	NCOA1 inh	Shn3 3UTR inh	Gli-Sufu antag	SRC2 inh	LRH-1 inv ag	Gli-Sufu confirm	Gli cytotox	Wnt3a counter
O=C(Nc1ccc(S(=O)(=O)N2CCCC2)cc1)c1ccc([N+](=O)[O-])o1	25	1	91*	-2	/	57	/	/	/
O=C(c1ccc(=O)[nH]n1)N1CCN(S(=O)(=O)c2ccc3ccccc3c2)CC1	-12	2	9	63*	6	1	14	1	-8
Cc1cccc(C(=O)Nc2cccc(C(=O)Nc3cc(C)ccn3)c2)c1	-15	-8	-8	-11	/	-17	/	/	/
O=C(CN(Cc1ccccc1)C(=O)CCC(=O)Nc1nccs1)NCC1CCCO1 (stereo unspecified)	-7	12	0	50	-4	19	14	7	8
C#CCNC(=O)C[C@H]1C[C@@]2(C(=O)OC)C(=C[C@H](COCc3ccccc3)O[C@@H]2C)N(Cc2cccc3ccccc23)C1=O	/	/	/	/	12	/	/	/	/
Cc1ccc(-n2ncc3c(N4CCCC4)ncnc32)c(C)c1	-41	-51	-84	-29	-95	-84	/	/	/
Cc1cc(N2CC(C)OC(C)C2)nc(C(C)C)n1 (stereo unspecified)	1	0	-15	52	-9	8	16	19	5
CN1CCN(C(=O)c2ccc(N3CCCC3=O)cc2)CC1	-9	-18	-11	60*	17	1	20	-3	-9
O=C(NC1CCCC1)C1CCC(CNS(=O)(=O)c2cccs2)CC1 (stereo unspecified)	6	-1	25	3	-39	2	/	/	/
CC1=C(C(N)=O)C(c2cccnc2)n2nc(SCc3ccccc3Cl)nc2N1 (stereo unspecified)	5	5	-29	58*	/	20	10	7	-12
O=C(O)Cn1nnnc1SCC(=O)Nc1ccccc1F	13	-17	4	57*	-16	-13	33	0	9
O=C(N/N=C\c1cc2c(cc1Cl)OCO2)c1cccnc1	-22	-2	-3	-15	-14	-6	/	/	/
C#CCNC(=O)C[C@H]1C[C@@]2(C(=O)OC)C(=C[C@H](C3CCCC3)O[C@@H]2C)N(Cc2ccc(Cl)cc2Cl)C1=O	/	/	/	/	-7	/	/	/	/
COc1ccc(C2CC(C(F)(F)F)n3nc(CO)c(Cl)c3N2)cc1OC (stereo unspecified)	1	8	-5	92*	-1	15	16	16	6
